Experimental data published in paper PMC5540273 (PLoS ONE, 2017).

system: CSF1R-autoinhibited; conditions: concentration: 1 μM, replicates: in singlicate; n = 1
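Note: KINOMEscan kinase panel screen.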

Compound | %Inh [%]
COc1cc(Nc2nccc(N3CCC(NC(=O)C4COc5ccccc5O4)C3)n2)cc(OC)c1OC (centres unmarked) [GSK1379761] | 58
CC(C)(C)c1ccc(C(=O)Nc2cn3cc(-c4ccccc4)ccc3n2)cc1 | 0
CN1C(=O)C(Nc2ccccc2)=C(c2ccccc2)C1=O [SB-300079] | 0
CCC(=O)c1c(-c2ccccc2)c2cc(Cl)ccc2c(=O)n1Cc1ccc(C(=O)O)cc1 | 0
CCS(=O)c1ccc(-c2coc3ccc(-c4nnc(C)o4)cc23)cc1 (centres unmarked) | 8
COc1cc(Nc2nccc(N3CCC(NC(=O)C(C)c4ccc(Cl)cc4)C3)n2)cc(OC)c1OC (centres unmarked) [GSK1379757] | 0
COc1cccc(-n2cnc3c(N)ncnc32)c1 [SKF-97416] | 16
OCCCNc1nccc(-c2c(-c3cccc(C(F)(F)F)c3)nn3cc(C(F)(F)F)ccc23)n1 [GW630813] | 32
COc1cc2nccc(Nc3cccc(Oc4ccccc4)c3)c2cc1OC.Cl [GW284543] | 32
CN(C)c1cc(-c2ccc3c(N)n[nH]c3c2)nc(N)n1 [GSK2219329] | 0
Cl.NS(=O)(=O)c1cccc(Nc2cc(-c3ccc(F)cc3)n[nH]2)c1 [GW824645] | 0
Nc1nc(N)c2nc(-c3ccccc3)[nH]c2n1 [SKF-12778] | 0
COc1cc2ncn(-c3cc(OCc4ccc(S(C)(=O)=O)cc4)c(C(N)=O)s3)c2cc1OC [GW869979] | 5
COc1ccc(-c2cc3c(C)nc(N)nc3n([C@H]3CC[C@H](OCCO)CC3)c2=O)cn1 | 12
CCn1c(-c2nonc2N)nc2ccccc21 [SB-693162/GW549034] | 8
COc1cc2ncn(-c3cc(OCCCc4ccccc4)c(C(N)=O)s3)c2cc1OC [GSK205189] | 0
COc1ccc(CNC(=O)NC2CCN(c3ccnc(Nc4ccc(F)cc4)n3)C2)cc1 (centres unmarked) [GSK1379706] | 50
Cc1ccccc1COc1cc(-n2cnc3cc(Cl)ccc32)sc1C(N)=O [GW813349] | 0
Nc1n[nH]c2nnc(-c3ccccc3)c(-c3ccccc3)c12 [GW554060] | 34
Cc1nnc(-c2ccc3ncn(-c4ccc(S(C)=O)cc4)c3c2)o1 (centres unmarked) | 7
CCc1ccc(-c2ccc3c(c2)-c2nn(C)cc2S(=O)(=O)N3C)cc1 | 2
Cc1c(Cn2c(C)nn3c(=O)cc(N4CCO[C@H](C)C4)nc23)cccc1C(F)(F)F [GSK2373690] | 0
CCc1nc(-c2cccc(C)c2)c(-c2ccncc2)s1 | 0
